Sampled rows, rich in hits. Any-hit rate of the full collection: about 2.2%.
CHT allo act: human CHT allosteric activation. Q9GZV3. CHT-expressing cells, membrane potential dye, choline EC20; stronger effect = higher value; LV-AA mutant CHT in HEK293 cells. B-score at 10 µM. 0.49% of 310,000 active. AID 488977;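 active = initial fluorescence not abnormally high and integrated response B-score, plate-corrected, over 3 SD above library mean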
Target sequence (Q9GZV3 whole entry, looked up): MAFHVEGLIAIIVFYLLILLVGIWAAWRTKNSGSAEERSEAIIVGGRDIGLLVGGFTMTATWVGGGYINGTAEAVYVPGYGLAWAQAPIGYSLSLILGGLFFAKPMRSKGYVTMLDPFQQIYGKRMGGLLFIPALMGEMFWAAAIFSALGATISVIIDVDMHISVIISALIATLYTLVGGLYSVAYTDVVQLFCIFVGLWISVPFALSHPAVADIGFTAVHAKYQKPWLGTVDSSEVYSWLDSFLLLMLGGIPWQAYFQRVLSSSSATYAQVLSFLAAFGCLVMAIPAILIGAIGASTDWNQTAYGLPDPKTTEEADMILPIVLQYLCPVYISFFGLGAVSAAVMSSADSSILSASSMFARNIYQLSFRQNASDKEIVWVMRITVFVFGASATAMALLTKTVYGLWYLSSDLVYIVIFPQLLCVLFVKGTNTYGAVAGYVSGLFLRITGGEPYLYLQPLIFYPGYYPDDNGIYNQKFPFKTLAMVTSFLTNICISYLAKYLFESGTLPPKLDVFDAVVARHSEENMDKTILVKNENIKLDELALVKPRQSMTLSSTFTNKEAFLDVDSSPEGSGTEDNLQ
VLA-4 inh: inhibition in a human VLA-4 binding assay; VLA-4 expressing cells, ligand binding flow cytometry; P13612; 0.2% of 330,000 active; inhibition, % (about 7 µM as worked out from the volumes in the protocol); in the data active = inhibition above about 50%
CHT inh: inhibitors of human choline transporter CHT | 0.86% of 310,000 active | AID 488975 | B-score at 10 µM | Q9GZV3 | CHT-expressing cells, membrane potential dye, choline response; stronger effect = lower value;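 active = B-score over 3 SD under the library average, and starting fluorescence ratio not unusually high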;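 also: choline stimulus applied at its EC90 after an EC20 pre-addition; B-score computed on integrated fluorescence ratio after choline addition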
AI-2 QS modul: modulators of Vibrio harveyi AI-2 quorum sensing system; Vibrio harveyi JMH597 AI-2 luminescence/OD600 ratio, 9 h; stronger effect = lower value; strain lacks LuxN and CqsS sensors; 0 = neutral-control median; activity change, % at 7.5 µM; 0.4% of 300,000 active; AID 2094; in the data active = activity change below about -75%, passing the limit was not always enough;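 also: luminescence divided by OD600 gain over 9 h not by final OD600 alone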
Platelet DG rel: modulates dense granule release in human platelets | AID 1663 | inhibition, %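 (compounds screened at 7.5 µM in platelet-rich plasma)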 | 0.22% of 300,000 active | human platelet-rich plasma, SFLLRN dense granule ATP release, luminescence;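 active = mean replicate score, as percent of positive control, at or above 50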
HIF activator: HIF pathway transcriptional activation; activation, % at 7.5 µM (by protocol); 0.32% of 300,000 active; U2OS HRE-luciferase reporter, luminescence; normalized: DMSO 0%, desferrioxamine 100%;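 active = mean activation of at least 10% of the iron chelator positive control signal, with at least half of replicates also reaching 10%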
CHT act confirm: human CHT activation, confirmatory screen. 91% of 2,500 active. activation, % at 10 µM. shares compounds with CHT allo act. AID 504833. CHT-expressing cells, membrane potential dye fluorescence (FDSS); % of choline EC20–EC90 response window; HEK293 expressing CHT LV-AA mutant; choline added at its EC20;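 active = primary screen active, with duplicate mean activation above negative control mean plus 3 SD, cut at about 11% in these data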
HEK293 MP dye: counter-screen for CHT activators: effect in parental HEK293 cells. membrane potential dye fluorescence (FDSS); measured after EC20 choline addition. 62% of 2,500 active. shares compounds with CHT allo act. ratio readout change at 10 µM, hits read low;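 active = duplicate-averaged ratio beyond 3 SD from buffer wells, up or down, though filed actives are nearly all decreases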
Active calls of the source: *.

For COc1ccc(-n2c(-c3ccc(Cl)cc3)c[n+]3c2CCc2ccccc2-3)cc1 the results were CHT allo act 8.21*, VLA-4 inh 1.0, CHT inh inactive, AI-2 QS modul 1.6, Platelet DG rel -4.9, HIF activator 1.0, CHT act confirm 86.0* and HEK293 MP dye -29.1*.
`CC(C)NC(=O)Cn1c(SCC(=O)N2CCCc3ccccc32)nc2ccccc21` gave CHT allo act inactive, VLA-4 inh 17.6, CHT inh inactive, AI-2 QS modul 23.2, Platelet DG rel -5.1 and HIF activator -0.5.
CCOC(=O)Nc1nnc(CCc2ccccc2)s1 was read as CHT allo act inactive, VLA-4 inh 3.9, CHT inh inactive, AI-2 QS modul 12.0, Platelet DG rel -4.0 and HIF activator 0.4.
Screening O=C(CCNC(=O)c1ccccc1Cl)NCC(c1ccc(F)cc1)N1CCOCC1 (stereo not drawn) returned CHT allo act inactive, VLA-4 inh 1.8, CHT inh inactive, AI-2 QS modul 3.7, Platelet DG rel 6.9 and HIF activator -0.4.
Screening Cc1nc2ccccn2c1C(=O)N/N=C/c1cc(C)n(-c2ccc(Br)cc2)c1C returned CHT allo act inactive, VLA-4 inh 12.1, CHT inh inactive, AI-2 QS modul 23.1, Platelet DG rel 7.7, HIF activator -0.3, CHT act confirm 17.9* and HEK293 MP dye inactive.
FC(F)(F)c1ccc(CN2C[C@@H]3C(c4ccc(C(F)(F)F)cc4)C4(c5cccnc5)CC3(C4)[C@H]2c2ccccc2)cc1 (stereo partly drawn) was read as CHT allo act inactive, VLA-4 inh -10.5, CHT inh inactive, AI-2 QS modul 13.5, Platelet DG rel -1.7 and HIF activator -0.5.
Cc1csc(=O)n1CCC(=O)OCC(=O)Nc1cc([N+](=O)[O-])ccc1Cl was read as CHT allo act inactive, VLA-4 inh -13.4, CHT inh inactive, AI-2 QS modul 0.9, Platelet DG rel -0.6 and HIF activator -0.4.
`O=C1CC2(CCN(C(=O)c3c(F)cccc3Cl)CC2)Oc2ccccc21` gave CHT allo act 8.67*, VLA-4 inh 12.7, CHT inh inactive, AI-2 QS modul 21.1, Platelet DG rel 5.0, HIF activator -0.5, CHT act confirm -3.0 and HEK293 MP dye inactive.
`CCOC(=O)c1ccc2[nH]c3c(c2c1)CN(C)CC3` gave CHT allo act 6.85*, VLA-4 inh -20.4, CHT inh inactive, AI-2 QS modul 6.9, Platelet DG rel -12.0, HIF activator 0.1, CHT act confirm 32.0* and HEK293 MP dye -43.2*.
For COCc1c(C(=O)N2CCN(c3ccccc3C)CC2)oc2ccccc12 the results were VLA-4 inh -1.9.
`N#Cc1ccc(C(=O)OCC(=O)Nc2ccc(S(N)(=O)=O)cc2)cc1` gave CHT allo act inactive, VLA-4 inh 7.5, CHT inh inactive, AI-2 QS modul 17.1, Platelet DG rel -11.8 and HIF activator -0.3.
CCN1CCN(C(=O)c2cc(-c3cccnc3)nc3ccc(Br)cc23)CC1 was read as CHT allo act 6.59*, VLA-4 inh -3.7, CHT inh inactive, AI-2 QS modul 13.7, Platelet DG rel -0.4, HIF activator 0.9, CHT act confirm 54.4* and HEK293 MP dye -44.1*.
For CC(C)Sc1nc(N)c2c3c(sc2n1)CN(C)CC3 the results were CHT allo act inactive, VLA-4 inh -13.2, CHT inh inactive, AI-2 QS modul 31.8, Platelet DG rel -0.8, HIF activator 12.7*, CHT act confirm 30.9* and HEK293 MP dye -43.5*.
For COc1ccc(S(=O)(=O)N2CCOCC2)cc1NC(=O)CCc1cc(OC)c(OC)c(OC)c1 the results were VLA-4 inh -26.4.
`CCOc1cc(-c2sc(Nc3cc(C)ccc3OC)n[n+]2-c2ccccc2)ccc1OC` gave CHT allo act inactive, VLA-4 inh 27.6, CHT inh inactive, CHT act confirm 43.8* and HEK293 MP dye inactive.
`COc1ccccc1NS(=O)(=O)c1cc([N+](=O)[O-])ccc1N/N=C/c1sc(N2CCOCC2)nc1-c1ccccc1` gave CHT allo act inactive, VLA-4 inh inactive, CHT inh inactive, AI-2 QS modul 28.7, Platelet DG rel 26.8, HIF activator -0.6, CHT act confirm 23.3* and HEK293 MP dye inactive.
CCCCCC[N+](C)(C)CCSSCC[N+](C)(C)CCCCCC was read as CHT allo act inactive, VLA-4 inh -2.6, CHT inh inactive, AI-2 QS modul 7.4, Platelet DG rel -3.4, HIF activator 0.1, CHT act confirm 38.0* and HEK293 MP dye -45.8*.
Screening CCOC(=O)C[n+]1ccc2c([nH]c3ccccc32)c1C returned CHT allo act inactive, VLA-4 inh 4.8, CHT inh inactive, AI-2 QS modul 18.6, Platelet DG rel -1.3, HIF activator -0.7, CHT act confirm 49.5* and HEK293 MP dye -40.6*.
Screening CN(CC(=O)Nc1cccc(F)c1)C(=O)c1ccncc1 returned CHT allo act inactive, VLA-4 inh -2.1, CHT inh inactive, AI-2 QS modul -0.5, Platelet DG rel -5.1 and HIF activator 0.0.
CC(=O)N1CCN(c2ccnc3cc(Cl)ccc23)CC1 was read as CHT allo act 8.58*, VLA-4 inh 3.0, CHT inh inactive, Platelet DG rel 10.8, HIF activator 0.4, CHT act confirm 65.3* and HEK293 MP dye -67.1*.
For O=C(CCN1C(=O)S/C(=C\c2ccccc2)C1=O)NCCCn1ccnc1 the results were CHT allo act inactive, VLA-4 inh 11.7, CHT inh inactive, AI-2 QS modul 32.5, Platelet DG rel 1.2 and HIF activator 0.1.
CC(=O)N(CCC(c1ccco1)C(C)C)Cc1ccc(Cl)cc1 (stereo not drawn) was read as CHT allo act 7.39*, VLA-4 inh 8.7, CHT inh inactive, AI-2 QS modul 3.9, Platelet DG rel -0.9, HIF activator -0.1, CHT act confirm 26.2* and HEK293 MP dye inactive.
For CCOC(=O)c1cc2c(=O)n3ccccc3nc2n(C(C)C)c1=NC(=O)c1ccco1 the results were CHT allo act inactive, VLA-4 inh 4.5, CHT inh inactive, AI-2 QS modul 42.4, Platelet DG rel 8.4 and HIF activator 0.3.

High-throughput results deposited in PubChem BioAssay by several laboratories.
